A selection: hits, their analogues and other compounds. The true share with any hit is near 1.5%.
FID counter – fluorescent intercalator displacement, NS3 helicase counter-screen; DNA fluorescent intercalator displacement, fluorescence; inhibition, % at 7.9 µM; 0.17% of 290,000 active; in the data active means inhibition above about 37%;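 further: 0% = vehicle and 100% = reference compound; higher means more ethidium bromide displaced from hairpin DNA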
N-glyco inh – N-linked glycosylation inhibition; D54 ERlucT glycosylation luciferase reporter, 24 h; percent of 100 nM tunicamycin response; reporter increase, % at 12.5 µM; 0.23% of 360,000 active;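 active means mean luciferase reporter signal, scaled so untreated is 0 and the glycosylation-blocking control 100, at or above a set limit in every replicate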;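 further: luciferase carries N-glycosylation sites so blocking glycosylation raises the light; 0% = median of neutral control wells and 100% = median of 100 nM tunicamycin wells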
miR122 inh – inhibitors of miR-122 in Huh7 cells | AID 602342 | 0.3% of 340,000 active | activation (reporter increase), % at 12.5 µM | Huh7 miR-122 Renilla luciferase sensor, 48 h; neutral wells = 0, positive control = 100;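 active means mean replicate activation score at least 90 and every replicate individually at or above 90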;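 further: higher luciferase means less miR-122 activity so hits act as miR-122 inhibitors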
CendR NRP1 mod – modulators of CendR peptide binding to human neuropilin-1 | O14786 | FAM-RPARPAR peptide binding to NRP-1, fluorescence polarization | inhibition, % at 25 µM | 0.85% of 360,000 active;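 active means inhibition or corrected inhibition above about 18%, plus a signal ratio from 0.5 to 1.5, limit read from the data, passing the limit was not always enough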
RAD54 inh – inhibitors of human RAD54 branch migration; RAD54 Holliday junction branch migration, FAM/BHQ fluorescence; inhibition, % at 10.4 µM; 0.14% of 360,000 active; AID 602329;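 active means mean normalized replicate activity at least 40 and at least half of replicates scoring 40 or more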;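 further: 0% = median of neutral control wells and 100% = median of positive control wells; inhibitors cause a drop in the FAM fluorescence signal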
RAD52 anneal inh – blocks human RAD52 DNA annealing | P43351 | recombinant RAD52 DNA annealing, FRET fluorescence | inhibition, % at 18.7 µM | 0.46% of 360,000 active | AID 651710;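 active means every replicate showing at least 50% inhibition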
DNA binder FP – DNA binding artifact in RAD52 counter-screen | shares compounds with RAD52 anneal inh | Salmon sperm DNA/acridine orange FP displacement | AC50, µM | 8% of 1,000 active;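 active means fitted half-maximal concentration for signal loss at or below twice the highest dose tested, in every separate run, actives reach about 64 µM in these data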
Numbers without * were called inactive; i = inactive; / = no result shown; [ ] = dose if it differs, or a comment.

SMILES | FID counter | N-glyco inh | miR122 inh | CendR NRP1 mod | RAD54 inh | RAD52 anneal inh | DNA binder FP
Nc1ccc(Nc2ccncc2)cc1 | / | -2.8 | / | -13.4 | 30.5 | 69.5* | i
CCN1C(=O)c2cccc3c(S(=O)(=O)NCc4ccccc4)ccc1c23 | / | 1.7 | / | 14.1 | -3.5 | -4.1 | /
CCOc1ccc2[nH]c3c(c2c1)CNCC3 | 4.0 | 1.6 | -5.7 | -9.1 | 24.9 | 55.2* | i
CN(C)CCCn1c(=O)n(CCc2ccccc2)c(=O)c2c3c(sc21)CCCCC3 | 11.3 | -3.9 | -4.4 | 5.2 | 0.8 | 55.7* | i
COCC(=O)Nc1ccc2c(c1)C(=O)N(C)[C@@H]1CC[C@H](CC(=O)NCCc3ccccc3)O[C@H]1CO2 | / | / | -3.0[16.7 µM] | / | 3.6 | 6.8 | /
NCc1ccc(OCCCN2CCC(C(O)(C3=CCCC3)c3ccccc3)CC2)cc1 (configuration not stated) | / | / | / | / | / | 67.1* | i
COc1ccc(S(=O)(=O)N(C)C[C@@H]2Oc3c(NC(=O)Nc4ccc(F)cc4)cccc3C(=O)N([C@H](C)CO)C[C@@H]2C)cc1 | / | / | 3.9[16.7 µM] | / | / | 9.5 | /
O=C(NCCCN1CCOCC1)c1ccccc1N1C(=O)[C@@H]2Cc3c([nH]c4ccccc34)C(c3ccc(F)cc3)N2C1=O (some centres not stated) | 24.4 | 2.7 | 4.1 | -1.5 | -1.4 | -21.2 | /
Cc1ccc(S(=O)(=O)N[C@H]2CC[C@H](CCNC(=O)C3CCC3)O[C@H]2CO)cc1 | / | / | / | / | -4.6 | -7.5 | /
Cn1c(=N)n(CC(=O)c2ccc(Br)s2)c2ccccc21 | 8.4 | -14.7 | 2.3 | -8.9 | -0.2 | / | /
CCN1CCN(c2nc(Nc3ccc(NC(C)=O)cc3)nc(Nc3ccc(NC(C)=O)cc3)n2)CC1 | -0.9 | -0.3 | / | -3.9 | / | 73.2* | i

Source: PubChem (several laboratories)
